In the supplement of paper PMC6555819:

Tests used:
Assay in all cases: PBM binding z-score (relative to random genomic background probes); higher = stronger binding; sequences stand for … in GC…GCGATTGACAGCGTAGAATGAAGG
[1] = test system: FXR:RXRa (NR concentration 270 nM, RXRa partner concentration 90 nM)
Procedure, shortened: (§1)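 Each nuclear receptor dimer, without ligand, was incubated for 1 h on custom Agilent 4×180K protein-binding microarrays. Binding was detected with antibodies against each partner (one per run), and scanned fluorescence was regression-normalized. The binding z-scores are referenced to random human genomic background probes.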

[2] = test system: LXRa:RXRa (NR concentration 270 nM, RXRa partner concentration 90 nM)
Procedure, shortened: as §1

[3] = test system: LXRa homodimer (NR concentration 270 nM)
Procedure, shortened: as §1

[4] = test system: LXRb:RXRa (NR concentration 270 nM, RXRa partner concentration 90 nM)
Procedure, shortened: as §1

[5] = test system: LXRb homodimer (NR concentration 270 nM)
Procedure, shortened: as §1

[6] = test system: PPARa:RXRa (NR concentration 270 nM, RXRa partner concentration 90 nM)
Procedure, shortened: as §1

[7] = test system: PPARg:RXRa (NR concentration 180 nM, RXRa partner concentration 90 nM)
Procedure, shortened: as §1

[8] = test system: PPARg:RXRa 270nM:90nM, anti-RXR (NR concentration 270 nM, RXRa partner concentration 90 nM)
Procedure, shortened: as §1

[9] = test system: PPARg:RXRa 30nM:10nM, anti-RXR (NR concentration 30 nM, RXRa partner concentration 10 nM)
Procedure, shortened: as §1

[10] = test system: PPARg:RXRa 90nM:30nM, anti-RXR (NR concentration 90 nM, RXRa partner concentration 30 nM)
Procedure, shortened: as §1

[11] = test system: PPARg:RXRa DBDmut IVT, anti-RXR (DBD mutation: RXRa K156A/R161A, NR concentration 270 nM, RXRa partner concentration 90 nM)
Procedure, shortened: as §1

[12] = test system: PPARg:RXRa IVT, anti-PPARg (NR concentration 270 nM, RXRa partner concentration 90 nM)
Procedure, shortened: as §1

[13] = test system: PPARg DBDmut:RXRa IVT, anti-PPARg (DBD mutation: PPARg1 K132A/R137A, NR concentration 270 nM, RXRa partner concentration 90 nM)
Procedure, shortened: as §1

[14] = test system: PPARg DBDmut IVT, anti-PPARg (DBD mutation: PPARg1 K132A/R137A, NR concentration 270 nM)
Procedure, shortened: as §1

[15] = test system: PPARg homodimer (NR concentration 180 nM)
Procedure, shortened: as §1

[16] = test system: PXR:RXRa (NR concentration 270 nM, RXRa partner concentration 90 nM)
Procedure, shortened: as §1

[17] = test system: PXR homodimer (NR concentration 270 nM)
Procedure, shortened: as §1

[18] = test system: RARa:RXR (NR concentration 270 nM, RXRa partner concentration 90 nM)
Procedure, shortened: as §1

[19] = test system: RARa homodimer (NR concentration 270 nM)
Procedure, shortened: as §1

[20] = test system: RARb:RXRa (NR concentration 270 nM, RXRa partner concentration 90 nM)
Procedure, shortened: as §1

Sequence | PBM binding z-score [1] | PBM binding z-score [2] | PBM binding z-score [3] | PBM binding z-score [4] | PBM binding z-score [5] | PBM binding z-score [6] | PBM binding z-score [7] | PBM binding z-score [8] | PBM binding z-score [9] | PBM binding z-score [10] | PBM binding z-score [11] | PBM binding z-score [12] | PBM binding z-score [13] | PBM binding z-score [14] | PBM binding z-score [15] | PBM binding z-score [16] | PBM binding z-score [17] | PBM binding z-score [18] | PBM binding z-score [19] | PBM binding z-score [20]
CCTAGGTGGTCAAGGTCACACACGCTATAGGTAC | 4.58 | 3.67 | 1.51 | 3.57 | 0.536 | 4.35 | 3.72 | 3.83 | 1.19 | 2.85 | 1.34 | 3.54 | 0.368 | 0.561 | 4.82 | 4.24 | 1.58 | 4.44 | 1.3 | 4.22
ACAGACAGGTGATGAAGGTAACGCAGGCTATCAT | -0.062 | -0.206 | -0.481 | -0.283 | -0.516 | -0.00302 | 0.871 | 0.114 | -0.0221 | 0.00481 | -0.0406 | 0.365 | -0.0492 | 0.0429 | -0.243 | -0.376 | 0.103 | -0.27 | -0.271 | 0.179
TATACAGGGTCAGAGGCCAGAGTACGAATGTCGA | 4.14 | 3.96 | 0.791 | 2.95 | 1.8 | 4.29 | 5.34 | 5.19 | 3.23 | 4.52 | 1.65 | 3.65 | 2.26 | 1.28 | 2.24 | 2.83 | 0.79 | 3.74 | 1.13 | 3.72
AGAATGAGGTTATACGTAGCTCAGGGAAGAAAGT | 1.61 | 1.23 | -0.204 | 1.05 | -0.347 | 2.86 | 1.46 | 1.95 | 0.439 | 1.23 | 3.72 | 1.8 | 0.808 | 0.83 | 0.431 | 0.653 | 0.0212 | 1.15 | 0.35 | 1.11
TAGCCTAGGTCATTCAGGGCCCAGTATAGAAAGC | 4.66 | 3.59 | 0.608 | 2.37 | 0.858 | 3.62 | 1.96 | 2.34 | 0.126 | 1.56 | 1.83 | 2.54 | 0.246 | -0.28 | 1.19 | 1.88 | -0.155 | 2.32 | -0.0549 | 3.54
TTACCAAGGTGAAGGTCGTTCATCCCTCTGTAGA | 1.75 | 2.56 | 0.0622 | 1.51 | -0.519 | 2.77 | 3.06 | 4.13 | 2.5 | 3.8 | 1.8 | 3.39 | -0.313 | 0.687 | 0.597 | 1.9 | 0.214 | 1.55 | -0.144 | 2.54
TCTTGTAGATCAACAGGAGGGTAAGAAAGATCGA | 0.289 | 0.24 | -0.818 | 0.0772 | -0.238 | 0.374 | -0.102 | 1.06 | 2.25 | 1.7 | 1.73 | 0.871 | 0.452 | 0.0976 | -0.361 | 0.00133 | -0.381 | -0.112 | 0.0256 | 0.107
CAAACTAGGTCACCGGAAGGGCAAAGTCCGCATG | 4.22 | 3.85 | 0.736 | 2.88 | 0.171 | 5.16 | 8.84 | 6.95 | 4.85 | 6.67 | 8.45 | 8.73 | 1.66 | 1.37 | 1.44 | 3.29 | 0.241 | 3.92 | 0.698 | 4.47
ATCGAAAGGTCGTGAGGTCAGTATACAGAAAGGC | 6.58 | 5.12 | 1.48 | 4.57 | 1.04 | 5.7 | 5.27 | 5.25 | 2.05 | 3.65 | 0.335 | 2.89 | 1.16 | 0.766 | 3.48 | 5.08 | 0.97 | 5.65 | 1.02 | 5.02
AATCAAAGTTCAGGACGAGGTAACGTAAAGCACG | 3.75 | 4.39 | 2.25 | 2.03 | 0.58 | 3.2 | 2.07 | 2.19 | 0.724 | 1.26 | -0.649 | 0.571 | 0.569 | 0.969 | 1.98 | 2.9 | 1.19 | 2.55 | 1.39 | 4.19
AGAATGAGGTTATTAAGATCAAGGAATTGCGGTC | 1.4 | 1.67 | 0.35 | 1.5 | 0.176 | 2.85 | 1.82 | 2.2 | 0.602 | 1.6 | 2.9 | 2.73 | 1.27 | 0.466 | 0.735 | 1.37 | 0.527 | 1.58 | 1.15 | 1.45
TGATATAGGTAAATGCTAGGTGAAAGTCCGATCT | 0.297 | 0.127 | 0.0779 | -0.0435 | -0.105 | 1.62 | 1.45 | 1.84 | 1.05 | 1.44 | 4.45 | 3.66 | 0.978 | 0.956 | 0.829 | -0.09 | 0.293 | 0.178 | 1.15 | 0.212
CCTTACGGGTCACGACGTTATAGCACGACGAGCG | 6.55 | 4.13 | 0.322 | 3.66 | 0.374 | 5.69 | 6.15 | 5.93 | 2.65 | 4.97 | 3.85 | 4.92 | 0.866 | 0.177 | 1.83 | 3.57 | 0.0826 | 4.61 | 1.39 | 4.34
